NLRP3 yeast inh = NALP3 inhibition in yeast. Yeast reconstituted NLRP3/ASC/caspase-1, beta-gal luminescence, 24 h. hit rate 0.39% among 330,000. inhibition, % at 10 µM;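 active = inhibition of 50% or more; inactive = inhibition below 50%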
tim23-1 inh = tim23-1 yeast growth inhibition; S. cerevisiae tim23-1 growth, BacTiter-Glo luminescence, 24 h; inhibition, % at 20 µM; hit rate 1.3% among 330,000;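 active = growth inhibition of the mutant yeast at or above 50%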;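 also: temperature-sensitive mutant grown at 25 °C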
TIM10 inh = inhibits growth of TIM10 yeast strain. S. cerevisiae TIM10 strain growth, BacTiter-Glo luminescence, 24 h. inhibition, % at 10 µM. hit rate 1.4% among 330,000;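 active = inhibition of 40% or more at the single tested concentration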;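 also: wild-type TIM10 isogenic control strain grown at permissive 25 °C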
PfHsp90 yeast 2 = reduces growth (ATP signal) of yeast expressing P. falciparum Hsp90. S. cerevisiae expressing PfHsp90, BacTiter-Glo ATP, 48 h; yeast lacking PDR1 and PDR3 efflux regulators. inhibition, % at 9.4 µM. hit rate 0.32% among 310,000. AID 504621;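 active = every replicate shows inhibition above about 80%, whatever the replicate mean, limit read from the data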
tim10-1 inh = tim10-1 yeast growth inhibition; S. cerevisiae tim10-1 ts strain growth, BacTiter-Glo, 24 h; inhibition, % at 20 µM; hit rate 2.2% among 330,000; AID 463190;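 active = inhibition of at least 40%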;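 also: mutant grown at 25 °C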
tim23-1 conf = confirmation of tim23-1 mutant yeast growth inhibitors. shares compounds with tim23-1 inh. S. cerevisiae tim23-1 growth, BacTiter-Glo luminescence, 24 h. inhibition, % at 20 µM. AID 463218. hit rate 83% among 4,400;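 active = inhibition above about 39% in either of two replicate wells at 20 µM, limit read from the data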;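 also: temperature-sensitive tim23-1 mutant grown at 25 °C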
A number is an active result. A selection: hits, their analogues and other compounds. The true share with any hit is near 3.7%.

For Cc1ccc(S(=O)(=O)NC(CC(C)C)C(=O)N2CCC(C)CC2)cc1 (stereo not drawn) the results were NLRP3 yeast inh inactive, tim23-1 inh 54, TIM10 inh inactive, PfHsp90 yeast 2 inactive, tim10-1 inh inactive and tim23-1 conf 39.
For O=C(NCCOc1ccc(F)cc1)C1CCC(=O)N(CCN2CCOCC2)C1 (stereo not drawn) the results were NLRP3 yeast inh inactive, tim23-1 inh inactive, TIM10 inh inactive, PfHsp90 yeast 2 inactive and tim10-1 inh inactive.
Screening Cc1ccc(OCC(O)Cn2c3ccccc3c3ccccc32)cc1 (stereo not drawn) returned NLRP3 yeast inh inactive, tim23-1 inh inactive, TIM10 inh inactive, PfHsp90 yeast 2 inactive and tim10-1 inh inactive.
Screening CC(C)C(OC(=O)CN1C(=O)COc2ccccc21)C(=O)NC1CCCCC1 (stereo not drawn) returned NLRP3 yeast inh inactive, tim23-1 inh inactive, TIM10 inh inactive, PfHsp90 yeast 2 inactive and tim10-1 inh inactive.
Screening Cc1cccc(COCC(CC(C)C)N2CCN(C(=O)c3ccc(C(F)(F)F)cc3)CCC2=O)c1 (stereo not drawn) returned NLRP3 yeast inh inactive, tim23-1 inh inactive, TIM10 inh inactive, PfHsp90 yeast 2 inactive and tim10-1 inh inactive.
For CN(Cc1cc(Cl)cc(Cl)c1)CC(C(=O)c1ccccc1)c1ccccc1 (stereo not drawn) the results were PfHsp90 yeast 2 inactive.
Screening CCCCN(CC)c1nc(N)c(C#N)c(CC#N)c1C#N returned NLRP3 yeast inh inactive, tim23-1 inh inactive, TIM10 inh inactive and tim10-1 inh inactive.
`CCOCc1c(C(=O)OCC(=O)Nc2ccccc2C(N)=O)oc2ccccc12` gave NLRP3 yeast inh inactive, tim23-1 inh inactive, TIM10 inh inactive, PfHsp90 yeast 2 inactive and tim10-1 inh inactive.
Screening COc1ccc(NC(=O)COC(=O)c2cc(=O)c3ccccc3o2)cc1OC returned NLRP3 yeast inh inactive, tim23-1 inh inactive, TIM10 inh inactive, PfHsp90 yeast 2 inactive and tim10-1 inh inactive.
Screening COc1ccc(OC)c(-c2csc(NC(=O)COC(=O)c3ccc(NC(=O)CC#N)cc3)n2)c1 returned NLRP3 yeast inh inactive, tim23-1 inh inactive, TIM10 inh inactive, PfHsp90 yeast 2 inactive and tim10-1 inh inactive.
Screening CCOC(=O)Nc1ccc2c(c1)Nc1ccccc1S2 returned NLRP3 yeast inh inactive, tim23-1 inh 62, TIM10 inh inactive, PfHsp90 yeast 2 inactive, tim10-1 inh inactive and tim23-1 conf 52.
For COc1ccc(N2CCN(C(=S)NC(=O)c3cccs3)CC2)c([N+](=O)[O-])c1 the results were NLRP3 yeast inh inactive, tim23-1 inh 53, TIM10 inh inactive, PfHsp90 yeast 2 inactive, tim10-1 inh inactive and tim23-1 conf 46.
Cc1ccc(C(=O)CCC(=O)Nc2ncccc2O)cc1 was read as NLRP3 yeast inh inactive, tim23-1 inh 54.6, TIM10 inh inactive, tim10-1 inh inactive and tim23-1 conf inactive.
For COc1ccc2c(=O)c3c(=O)n(Cc4ccco4)c(-c4ccc(C)cc4)nc3oc2c1 the results were NLRP3 yeast inh inactive, tim23-1 inh 57, TIM10 inh inactive, PfHsp90 yeast 2 inactive, tim10-1 inh inactive and tim23-1 conf 46.
Screening O=C1Cc2ccccc2N1c1ccccc1 returned NLRP3 yeast inh inactive, tim23-1 inh inactive, TIM10 inh inactive, PfHsp90 yeast 2 inactive and tim10-1 inh inactive.
For COc1cc(/C=C/[N+](=O)[O-])ccc1OC(=O)/C=C/c1ccc(F)cc1 the results were NLRP3 yeast inh inactive, tim23-1 inh 55, TIM10 inh inactive, PfHsp90 yeast 2 inactive, tim10-1 inh inactive and tim23-1 conf 51.
For Cc1cc(N)n2nc(-c3ccccc3)c(-c3ccccc3)c2n1 the results were NLRP3 yeast inh inactive, tim23-1 inh 59, TIM10 inh inactive, PfHsp90 yeast 2 inactive, tim10-1 inh inactive and tim23-1 conf 46.
For O=C(Nc1ccccc1Cl)c1cccc(NC(=O)c2cccs2)c1 the results were NLRP3 yeast inh inactive, tim23-1 inh 59.3, TIM10 inh inactive, PfHsp90 yeast 2 inactive, tim10-1 inh inactive and tim23-1 conf 62.7.
O=C(NCC1CCCO1)c1cc2c([nH]c3ccccc32)c(-c2cccc(Cl)c2)n1 (stereo not drawn) was read as NLRP3 yeast inh inactive, tim23-1 inh inactive, TIM10 inh inactive, PfHsp90 yeast 2 inactive and tim10-1 inh inactive.
Screening COc1ccc(N2C(=O)CCC2(C#N)c2ccc(Br)cc2)cc1 (stereo not drawn) returned NLRP3 yeast inh inactive, tim23-1 inh inactive, TIM10 inh inactive, PfHsp90 yeast 2 inactive and tim10-1 inh inactive.
Screening Cn1cccc1-c1nc2ccc(NC(=O)c3cccs3)cc2[nH]1 returned NLRP3 yeast inh inactive, tim23-1 inh 56.5, TIM10 inh inactive, PfHsp90 yeast 2 inactive, tim10-1 inh inactive and tim23-1 conf 48.2.
Screening Cc1c(C(=O)Nc2ccccc2[N+](=O)[O-])csc1-c1ccccc1 returned NLRP3 yeast inh inactive, tim23-1 inh inactive, TIM10 inh inactive, PfHsp90 yeast 2 inactive and tim10-1 inh inactive.
For Cc1cc(C)n(/N=C/c2ccccc2O)c(=O)c1 the results were NLRP3 yeast inh inactive, tim23-1 inh inactive, TIM10 inh inactive, PfHsp90 yeast 2 inactive and tim10-1 inh inactive.
CCOc1cc(Br)cc(C(c2c(C(=O)O)[nH]c3ccccc23)c2c(C(=O)O)[nH]c3ccccc23)c1O was read as NLRP3 yeast inh inactive, tim23-1 inh inactive, TIM10 inh inactive, PfHsp90 yeast 2 inactive and tim10-1 inh inactive.
Oc1c(C(c2ccccn2)N2CCCCC2)cc(Cl)c2cccnc12 (stereo not drawn) was read as NLRP3 yeast inh inactive, tim23-1 inh 52.9, TIM10 inh inactive, PfHsp90 yeast 2 inactive, tim10-1 inh inactive and tim23-1 conf 64.0.
Screening OC[C@@H]1CC[C@@H](Cc2ccc(-c3ccccc3)cc2)O1 returned tim23-1 inh 52.6, TIM10 inh inactive, PfHsp90 yeast 2 inactive, tim10-1 inh inactive and tim23-1 conf inactive.
COc1ccc(N=C2S/C(=C\c3ccc(Cl)c([N+](=O)[O-])c3)C(=O)N2CCN(C)C)cc1 was read as NLRP3 yeast inh inactive, tim23-1 inh 60.4, TIM10 inh inactive, PfHsp90 yeast 2 inactive, tim10-1 inh inactive and tim23-1 conf inactive.
CCCN(CCC)CCNS(=O)(=O)c1ccc2c(c1)CCN2C(=O)C1CCC1 was read as NLRP3 yeast inh inactive, tim23-1 inh inactive, TIM10 inh inactive, PfHsp90 yeast 2 inactive and tim10-1 inh inactive.
O=C(Nc1cccc(-c2cnc3ccccc3n2)c1)c1ccco1 was read as NLRP3 yeast inh inactive, tim23-1 inh inactive, TIM10 inh inactive, PfHsp90 yeast 2 inactive and tim10-1 inh inactive.
`O=C(O)c1ccc(N2C(=O)C3C4c5ccccc5C(Br)(c5ccccc54)C3C2=O)cc1` (stereo not drawn) gave NLRP3 yeast inh inactive, tim23-1 inh inactive, TIM10 inh inactive, PfHsp90 yeast 2 inactive and tim10-1 inh inactive.
Screening CCOc1ccc(NC(=S)N2CCC(c3ccc(C)cc3)C2)cc1 (stereo not drawn) returned NLRP3 yeast inh inactive, tim23-1 inh 64, TIM10 inh inactive, PfHsp90 yeast 2 inactive, tim10-1 inh inactive and tim23-1 conf 41.
Screening O=C(NOC(=O)c1ccccc1)c1ccccc1 returned NLRP3 yeast inh inactive, tim23-1 inh 64, TIM10 inh inactive, PfHsp90 yeast 2 inactive, tim10-1 inh inactive and tim23-1 conf inactive.
`Cc1ccccc1OCCCSc1nc2ccccc2[nH]1` gave NLRP3 yeast inh inactive, tim23-1 inh 68, TIM10 inh inactive, PfHsp90 yeast 2 inactive, tim10-1 inh inactive and tim23-1 conf 64.

Compound activity: PubChem, several laboratories
